Data on 37 compounds can be found in PubChem BioAssay (NCI).

The panel holds about 83,000 compounds, 20% with a hit somewhere; the sample as a whole holds those more often.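 Percent growth is the endpoint: 0 to 100 indicates growth inhibition (40 means 60% inhibition), 0 means no net growth, and negative values indicate cell death.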 Unmarked numbers belong to inactive results. The source made the active and inactive calls. The calls were made as follows: active = growth percent below 10; inactive = the rest.

The test system of the first assay is CAKI-1 renal. Briefly: NCI-60 one-dose screen, 48 h (100 = growth as untreated, 0 = no growth, -100 = all killed). The conditions noted are these: 10 µM unless noted.
Turning to `O=[N+]([O-])/C(=C/c1ccccc1)c1ccccc1`, the growth is 106%.

For `CCCCCCC1N=C(N)N=C(N)N1c1cccc(Cl)c1` (stereo not drawn), the growth was 100%.

Consider `O=C1C=CC(=O)N1C1CCCCCCCCCCC1`, for which the growth is 43.5%.

Regarding `Cc1nc(Sc2nc3ccc([N+](=O)[O-])cc3s2)sc1C`, the growth is 28.5%.

For the compound `Fc1ccc(NCCS)cc1`, the growth is 110%.

For `OCCOSCCO`, the growth is 101%.

As for `COc1cc(OC)c(/C=C/c2c3ccccc3cc[n+]2C)c(OC)c1`, the growth is 67.8%.

Consider `CC(C)(C)c1ccc(O)c(Br)c1`, for which the growth was 96.4%.

On to `O=C/C=C/c1ccc([N+](=O)[O-])cc1`, for which the growth is 100%.

In the case of `COc1ccc2nc3cc(Cl)ccc3c(NCCCCCN3CCCCC3)c2c1`, the growth is -50.3% (active).

In the case of `COc1cc(-c2ccc(-[n+]3nc(-c4ccc([N+](=O)[O-])cc4)nn3-c3ccc([N+](=O)[O-])cc3)c(OC)c2)ccc1-[n+]1nc(-c2ccc([N+](=O)[O-])cc2)nn1-c1ccc([N+](=O)[O-])cc1`, the growth was -9.54% (active).

On to `O=C1C=CC(=O)N1c1cc(Cl)c(Cl)cc1Cl`, for which the growth is 103%.

With `Nc1cccc2cccc([N+](=O)[O-])c12`, the growth was 107%.

For the compound `CCc1cnc2ccccc2c1/C=C/c1ccc(N(C)C)cc1`, the growth is 51.6%.

With `O=[N+]([O-])c1ccc(C2N(Cc3ccc(Cl)cc3)CCN2Cc2ccc(Cl)cc2)cc1`, the growth was 72.7%.

With `Oc1ccc2c(c1)CCc1ccccc1-2`, the growth was 101%.

As for `COc1cc(/C=C2\SC(=S)N(/C=C/c3nc4ccccc4[nH]c3=O)C2=O)cc(OC)c1OC`, the growth was 87.2%.

Regarding `CC(C)(C)CC(C)(C)c1ccc(OCCOCCSC(=N)N)cc1`, the growth is 65.3%.

A further assay has as its system A498 renal. Described as above. The conditions noted are these: 10 µM unless noted.
For `CCOC(=O)c1c(C)[nH]c2ccc(O)cc12`, the growth was 111%.

On to `CCC1CCCCN1C(=S)N/N=C(\C)c1ccccn1` (stereo not drawn), for which the growth was -21.9% (active).

For `CC(/C=N/NC(N)=S)Cc1ccc(C(C)C)cc1` (stereo not drawn), the growth is 51%.

For `Nc1ccc(C(=O)/C=C/c2ccccc2)cc1`, the growth was 101%.

On to `Cc1oc2c(C)c3oc(=O)cc(C)c3cc2c1CCl`, for which the growth was 61.8%.

With `O=C(/C(Cl)=N/O)c1ccc(-c2ccccc2)cc1`, the growth is 123%.

For the compound `CC(C)c1ccc(Nc2n[nH]c(=S)s2)cc1`, the growth is 94.6%.

On to `NC(=S)N/N=C\c1nccc2c(N)cccc12`, for which the growth is 12.2%.

With `COc1cc2c(c(OC)c1OC)-c1ccc(NCc3ccccc3)c(=O)cc1[C@@H](NC(C)=O)CC2`, the growth was -17.3% (active).

With `CCCCCCCCCCCCCCCCSC(=NCC)NCC`, the growth is 67.4%.

Turning to `CN(Cc1ccccc1)c1ccc(SC#N)cc1`, the growth was 93%.

`CC(=O)Nc1ccc(C(=O)CCl)cc1`: the growth was 99.8%.

On to `O=[N+]([O-])c1ccc(N2CCN(Cc3ccccc3)CC2)c2c1no[n+]2[O-]`, for which the growth was 47.6%.

For the compound `CCOC(=O)NC(/C=C/c1ccccc1)NC(=O)OCC`, the growth is 89.3%.

Turning to `CCCCN(CCCC)CCCCCCCCCCO`, the growth is 123%.

`S=C1SCN(Cc2cccs2)CN1Cc1cccs1`: the growth is 95.7%.

As to `CCOC(=O)/C(=C\c1ccc2ccccc2c1)P(=O)(OCC)OCC`, the growth is 55.3%.

Regarding `Nc1ccc(Oc2ccccc2)c(Cl)c1`, the growth was 57.5%.

In the case of `COc1ccc(C(Cn2ccnc2)Sc2ccc(Cl)c(Cl)c2)cc1` (stereo not drawn), the growth is 67.8%.

`O=[N+]([O-])/C(=C/c1ccccc1)c1ccccc1`: the growth was 107%.

`CCCCCCC1N=C(N)N=C(N)N1c1cccc(Cl)c1` (stereo not drawn): the growth is 83%.

For `O=C1C=CC(=O)N1C1CCCCCCCCCCC1`, the growth was 113%.

Consider `Cc1nc(Sc2nc3ccc([N+](=O)[O-])cc3s2)sc1C`, for which the growth was 46.5%.

For `Fc1ccc(NCCS)cc1`, the growth is 101%.

With `OCCOSCCO`, the growth was 120%.

With `COc1cc(OC)c(/C=C/c2c3ccccc3cc[n+]2C)c(OC)c1`, the growth is 36.6%.

In the case of `CC(C)(C)c1ccc(O)c(Br)c1`, the growth is 73.4%.

Take `O=C/C=C/c1ccc([N+](=O)[O-])cc1`: the growth is 78.6%.

Take `COc1ccc2nc3cc(Cl)ccc3c(NCCCCCN3CCCCC3)c2c1`: the growth was 19.7%.

`COc1cc(-c2ccc(-[n+]3nc(-c4ccc([N+](=O)[O-])cc4)nn3-c3ccc([N+](=O)[O-])cc3)c(OC)c2)ccc1-[n+]1nc(-c2ccc([N+](=O)[O-])cc2)nn1-c1ccc([N+](=O)[O-])cc1`: the growth is -22.2% (active).
